# In the library only some 18% were active in any assay of this set; here they are far more common.
# GCN5L2 inh – qHTS Assay for Inhibitors of GCN5L2; GCN5L2 HAT assay, ThioGlo1 CoA-SH fluorescence; 390,000 tested, 0.21% active; AID 504327, 2011; Potency, µM (doses to about 58.9 µM), inactives show at the top dose activity change, negative = inhibition, most hits filed as inhibitors; Histone acetyltransferase KAT2A (Homo sapiens), Q92830
#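 Free CoA generated was detected with ThioGlo1 (50uM) fluorescence at Ex340nm/Em540nm, read immediately and after 20 min at room temperature. Enzyme, 20 nM in HEPES pH 7.5 buffer, saw compounds 15 min before adding 75uM H3(1-25) peptide and 70uM acetyl-CoA.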
# DT40 TDP1 CPT – qHTS for Inhibitors of human tyrosyl-DNA phosphodiesterase 1 (TDP1): qHTS in cells in presence of CPT; chicken DT40 Tdp1-/-;hTDP1 cells + 20 nM CPT, ATP luminescence, 48 h; Potency, µM (titrated, usually from 46.2 µM), inactives show at the top dose activity change, negative = growth inhibition, most hits filed as inhibitors; 420,000 tested, 12% active; note: nearly all actives have a fitted effect of over 55% in size
#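 Chicken DT40 Tdp1-/- cells stably complemented with human TDP1 were seeded at 400 cells/well in medium containing 20 nM camptothecin, exposed to pin-transferred compounds, and grown at 37 °C for at least 48 hr. Viability was read as ATP luminescence.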
# TDP1 block – qHTS Assay for Inhibitors of Tyrosyl-DNA Phosphodiesterase (TDP1) | Tyrosyl-DNA phosphodiesterase 1 (Homo sapiens), Q9NUW8 | recombinant TDP1, AlphaScreen DNA substrate cleavage | Potency, µM (series often up to 130 µM), without a hit: top-dose activity change, negative = inhibition, usual class: inhibitors | 350,000 tested, 0.28% active | AID 485290, 2010; note: nearly all actives have a fitted effect of over 40% in size
#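 Here, a 5' biotin and 3' phosphotyrosine-FITC DNA oligonucleotide reports Tdp1 activity: intact substrate bridges AlphaScreen beads, while cleavage leaves a 3' phosphate and drops signal. All incubations at room temperature.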
# DT40 TDP1 no CPT – qHTS for Inhibitors of human tyrosyl-DNA phosphodiesterase 1 (TDP1): qHTS in cells in absence of CPT; 420,000 tested, 15% active; Potency, µM (top dose mostly 46.2 µM), inactives show at the top dose activity change, negative = growth inhibition, hits mostly inhibitors; DT40 Tdp1-/- hTDP1 cells, no CPT, ATP luminescence, 48 h; note: nearly all actives have a fitted effect of over 55% in size
#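 Growth of hTDP1-complemented DT40 Tdp1-knockout cells is measured by ATP luminescence after at least 48 hr compound exposure at 37 °C, with DMSO substituting for the 20 nM CPT used in the parallel screen.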
# VDR inhibitor – Inhibitors of the vitamin D receptor (VDR): qHTS; 400,000 tested, 0.93% active; VDR-SRC2-3 peptide fluorescence polarization, 2 h; Potency, µM, for inactives: max response, negative = inhibition, usual class: inhibitors
# Target sequence (P11473 whole entry, looked up): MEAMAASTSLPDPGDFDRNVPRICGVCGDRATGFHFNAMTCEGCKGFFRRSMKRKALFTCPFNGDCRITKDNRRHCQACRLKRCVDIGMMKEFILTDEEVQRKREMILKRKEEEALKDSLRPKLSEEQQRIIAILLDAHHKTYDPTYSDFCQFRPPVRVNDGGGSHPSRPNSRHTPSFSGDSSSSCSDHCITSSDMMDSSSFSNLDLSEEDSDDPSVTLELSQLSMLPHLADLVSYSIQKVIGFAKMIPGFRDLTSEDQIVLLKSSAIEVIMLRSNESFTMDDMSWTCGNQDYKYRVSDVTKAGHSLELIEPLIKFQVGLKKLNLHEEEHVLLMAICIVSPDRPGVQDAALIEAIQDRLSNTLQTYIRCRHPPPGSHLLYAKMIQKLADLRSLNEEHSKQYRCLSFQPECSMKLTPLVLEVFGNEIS
#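 Signal is fluorescence polarization, reporting how far test compounds block the interaction of VDR with the SRC2-3 coregulator peptide after a 2 h room-temperature incubation.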
# PLK1 PBD inh – qHTS for Inhibitors of PLK1-PDB (polo-like kinase 1 - polo-box domain): Primary Screen | Serine/threonine-protein kinase PLK1 (Homo sapiens), P53350 | Plk1 PBD binding of FITC phosphopeptide, fluorescence polarization | Potency, µM, without a hit: max response, negative = inhibition, most hits filed as inhibitors | 360,000 tested, 2.8% active; note: series mostly up to about 57 µM; nearly all actives have a fitted effect of over 65% in size
# * hit, by the source's call; ? = inconclusive; nt = not tested or not shown; [ ] = another dose, or the depositor's remark. Calls come from the whole dose curve; as a rule, active = well fitted curve in the direction sought with a large enough effect; inconclusive = small, poorly fitted or top-dose-only effect, or another doubt; inactive = no such curve, though single readings can be large; an effect the other way counts as inactive or inconclusive. % is set by controls: 0 for no effect and ±100 for the full control effect; potency is the fitted concentration of half-maximal effect.
SMILES,GCN5L2 inh,DT40 TDP1 CPT,TDP1 block,DT40 TDP1 no CPT,VDR inhibitor,PLK1 PBD inh
CC[C@@]1(O)C(=O)OCc2c1cc1n(c2=O)Cc2cc3c([N+](=O)[O-])cccc3nc2-1,-11%,0.034µM*,nt,0.21µM*,4%,nt
O=S(=O)(Nc1ccc(C(O)(C(F)(F)F)C(F)(F)F)cc1)c1cccc2ccccc12,nt,16µM*,nt,21µM*,nt,-4%
COc1ccc(N2CCN(C(=O)c3cc(NC(C)=O)c4c(c3)ncn4CCc3ccccn3)CC2)cc1,nt,4%,nt,-19%,nt,nt
O=c1[nH]c(=O)n(-c2ccccc2)c2c1C(C(F)(F)F)(C(F)(F)F)N=C(C1CCCCC1)N2,1%,?,8%,23µM*,?,?
NC(=O)[C@@H]1CCCN1C(=O)c1cc(NC(=O)c2ccccc2)cc2ncn(C3CCCC3)c12,nt,-17%,nt,-15%,nt,nt
Cc1c(C(=O)NCc2cccc(Cl)c2)sc(=O)n1Cc1ccc(C(=O)N(C)C)cc1,nt,16µM*,nt,?,nt,3%
COCCNC(=O)C1CCCN(C(=O)COCc2ccccc2)CC1 (stereo not given),nt,4%,nt,2%,nt,0%
O=S(=O)(CCSc1nc2ccccc2s1)c1nc2ccccc2s1,-6%,6.5µM*,1%,3.7µM*,21%,-30%
O=C(Cc1cccc(NC(=O)C2CCCN(C(=O)C3CCCCC3)C2)c1)Nc1cccc(C(=O)N2CCCCC2)c1 (stereo not given),nt,-5%,nt,-16%,-10%,-6%
O=C(NCC1Cc2cc(-c3cnc4ccccc4c3)cc(F)c2O1)c1cnsn1 (stereo not given),nt,?,nt,-19%,nt,nt
CS(=O)(=O)Nc1cccc(-c2nc(NCc3ccccc3)c3ccccc3n2)c1,?,?,nt,-28%,50µM*,nt
CC(C)(C)OC(=O)C[C@H]1C/C=C\C[C@@H](CC(=O)N(CCO)Cc2ccccc2)C(=O)N2CCC[C@H]2COC1=O,1%,18µM*,3%,?,?,-5%
C=CCn1c(COc2ccccc2)nnc1SC(C)C(=O)N/N=C/c1cc(Cl)ccc1O (stereo not given),-9%,?,9%,21µM*,-24%,27µM*
Oc1ccccc1Nc1ncnc2c1oc1ccccc12,-10%,-21%,3%,-29%,1%,-6%
CC(C)CN(CCNC(=O)c1cc(=O)[nH]c2ccc(S(=O)(=O)N3CCCCCC3)cc12)CC(C)C,-2%,-23%,3%,-6%,-1%,nt
Cc1cc(/C=c2/sc3nc4ccccc4n3c2=O)c(C)n1-c1ccccn1,-9%,?,5%,18µM*,-5%,-8%
OCC1OC(Nc2ccccc2C=NO)C(O)C1O (stereo not given),nt,4%,nt,-7%,nt,-3%
CCCCCOCC1CC(C/C(C)=N/NC(N)=S)C(=O)O1 (stereo not given),-3%,?,4%,?,-27%,27µM*
O=C1Cc2cc(S(=O)(=O)Nc3cccc(C(F)(F)F)c3)cc3c2N1CCC3,-10%,?,8%,-14%,3%,nt
Cc1cccc(C(=O)n2c(=S)nc3cc(C)ccn32)c1,-27%,11%,1%,?,-19%,21µM*
Cc1nc2ccc(NC(=O)c3ccc(Cl)c([N+](=O)[O-])c3)cc2s1,2%,-22%,-1%,?,7%,-3%
O=C(NC1CCCCC1)C(c1ccccn1)N(C(=O)Cc1cccs1)c1ccc(Cl)cc1 (stereo not given),-15%,29µM*,1%,?,-16%,-9%
CCOC(=O)c1ccccc1NC(=O)Cn1cnc2c(cnn2C(C)(C)C)c1=O,-1%,?,5%,26µM*,3%,-10%
C[S+](C)CCC(N)C(=O)O (stereo not given),nt,14%,nt,-22%,nt,nt
COCCN(C(=O)C1CC(=O)N(Cc2ccccc2)C1)c1nc(-c2ccc([N+](=O)[O-])cc2)cs1 (stereo not given),-4%,16µM*,5%,21µM*,-11%,?
SMILES,GCN5L2 inh,DT40 TDP1 CPT,TDP1 block,DT40 TDP1 no CPT,VDR inhibitor,PLK1 PBD inh
O=C(CSc1nc2[nH]ncc2c(=O)[nH]1)Nc1ccccc1,-1%,14%,5%,-6%,-15%,-13%
Cc1cccn2c(=O)c(/C=C(\C#N)C(N)=O)c(Oc3ccccc3)nc12,-2%,?,nt,?,?,-6%
c1ccc(CC2CCN(C3=Nc4cccc5cccc3c45)CC2)cc1,1%,?,7%,9.2µM*,3%,-4%
Cc1c(C(=O)NCc2ccc(C(C)C)cc2)sc(=O)n1Cc1ccc(S(=O)(=O)N(C)C)cc1,nt,13µM*,nt,9.2µM*,nt,-1%
CCOc1ccc(CNC(=O)C2=Cc3cc(Br)ccc3OC2)cc1OC,-7%,?,3%,?,-4%,nt
COc1cc(C(c2c(C)[nH][nH]c2=O)c2c(C)[nH][nH]c2=O)ccc1OC(=O)c1cccc(C)c1,-8%,?,4%,?,?,nt
CCn1cc2nc(SCc3ccccc3F)n(Cc3ccc(C)cc3)c(=O)c2n1,-4%,21µM*,0%,12µM*,-7%,nt
CN1/C(=C\C=N\NC(=O)c2cccnc2)C(C)(C)c2ccccc21,2%,-4%,-3%,?,-4%,-10%
CC1=C(C(=O)OC2CCCCC2)C(c2ccc(C)o2)C2=C(CC(C)(C)CC2=O)N1 (stereo not given),2%,18µM*,3%,?,-17%,-12%
COc1ccc(C(=O)OCC(=O)c2ccc3c(c2)NC(=O)CO3)cc1OC,-2%,1%,-1%,8%,6%,-10%
CCCCCCn1c(CNC(=O)c2ccccc2)nc2ccccc21,-2%,?,6%,?,8%,nt
O=S(=O)(c1ccc(-n2cnnn2)cc1)N1CCN(c2cccc(C(F)(F)F)c2)CC1,-1%,-8%,2%,-14%,0%,nt
